The list is not random: actives were taken first. Their share in the collection is about 2.4%.
D2 PAM-1 = Beta-Arrestin HTS for Positive Allosteric Modulators of the Human D2 Dopamine Receptor: Potentiators; potentiation, % (concentration not given with the values); D(2) dopamine receptor (Homo sapiens), P14416; DiscoveRx D2 beta-arrestin cells, luminescence, 90 min; 100% = 57 uM dopamine signal; 360,000 compounds, 0.23% hits; in the data active = potentiation above about 50%
Target sequence (P14416 whole entry, looked up): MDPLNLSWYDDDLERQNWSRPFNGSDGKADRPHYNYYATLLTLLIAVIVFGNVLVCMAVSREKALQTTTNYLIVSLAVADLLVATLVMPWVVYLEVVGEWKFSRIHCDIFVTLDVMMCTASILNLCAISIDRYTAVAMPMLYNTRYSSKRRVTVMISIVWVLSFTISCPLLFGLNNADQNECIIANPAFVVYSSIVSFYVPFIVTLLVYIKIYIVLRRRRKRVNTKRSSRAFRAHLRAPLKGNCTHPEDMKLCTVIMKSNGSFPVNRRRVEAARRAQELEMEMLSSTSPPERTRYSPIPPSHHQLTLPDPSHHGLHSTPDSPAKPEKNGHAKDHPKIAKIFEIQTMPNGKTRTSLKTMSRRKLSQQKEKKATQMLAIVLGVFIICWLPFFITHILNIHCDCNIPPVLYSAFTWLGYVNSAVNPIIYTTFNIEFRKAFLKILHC
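D2 cells co-treated with compound plus 50 nM dopamine (EC20) for 90 min at 37 deg C to detect potentiation. Beta-arrestin recruitment was read as enzyme-fragment luminescence after 1 h at ambient temperature. Full response was set by 57 uM dopamine.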
D2 ag-1 = Beta-Arrestin HTS for Positive Allosteric Modulators of the Human D2 Dopamine Receptor: Agonists; D(2) dopamine receptor (Homo sapiens), P14416; DiscoveRx PathHunter D2 beta-arrestin, luminescence, 90 min; 100% = 57 uM dopamine signal; activation, % (test concentration not listed); 360,000 compounds, 0.084% hits; in the data active = activation above about 40%
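Agonist mode: compounds alone added to overnight-plated D2 PathHunter cells for 90 min at 37 C, with 57 uM final dopamine (EC100) defining full response. Beta-arrestin recruitment detected by chemiluminescent reagent, read after 1 h at ambient temperature.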
D2 ag-2 = HTS Assay for Allosteric Agonists of the Human D2 Dopamine Receptor: Primary Screen for Agonists; activation, % at 2 µM; HEK293 T-REx D2 cells, calcium flux agonist mode; AID 485358, 2010; 340,000 compounds, 0.53% hits;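 active = activation over 3 SD above normal in the single-dose calcium agonist read, cut at about 30% in these data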
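Calcium-flux readout, 1 cycle/sec over 180 s following compound pin transfer, in inducible HEK293 Trex D2 cells (force-coupled); dopamine controls included. Positive calcium responses during this window marked compounds as potential agonists.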
D2 PAM-2 = HTS Assay for Positive Allosteric Modulators of the Human D2 Dopamine Receptor: Primary Screen for Potentiators; D(2) dopamine receptor (Homo sapiens), P14416; HEK293 T-REx D2, calcium flux, EC20 dopamine potentiation; potentiation, % at 10 µM; 340,000 compounds, 0.34% hits; AID 485347, 2010;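 active = potentiation over 3 SD above the plate norm, cut at about 30% in these data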
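Tetracycline-induced Hek293 Trex D2 cells, force-coupled to calcium, loaded with no-wash calcium dye. Compound added with 180 s kinetic read for agonism, then EC20 dopamine and a further 180 s read for potentiation.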
D2 antagonist = HTS Assay for Allosteric Antagonists of the Human D2 Dopamine Receptor: Primary Screen for Antagonists; HEK293 TREx D2 cells, calcium flux, dopamine EC80; inhibition, % at 10 µM; 340,000 compounds, 2% hits; in the data active = inhibition above about 30%; inactive = below that, where a call was filed
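HEK293 T-REx D2 cells, tet-induced, calcium dye no-wash. Cpd pintool add, 180 s kinetic, then EC80 DA, 180 s kinetic. Ca flux read.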
Hits are given with their value.

What do the screens show for `O=[N+]([O-])c1cccc(CN2CCN(Cc3ccc(Br)cc3)CC2)c1`?
D2 PAM-1: inactive; D2 ag-1: inactive; D2 ag-2: inactive; D2 PAM-2: inactive; D2 antagonist: 89.7

How did COc1ccc(/C=C/c2nc3ccccc3c(=O)n2-c2ccc(C)cc2)cc1O do in these assays?
D2 ag-2: inactive

Results for c1ccc(C2(NC3=NCCO3)CCCCC2)cc1 ?
D2 PAM-1: inactive; D2 ag-1: inactive

How did COC(=O)C1=C(c2ccccc2OCc2ccccc2)C[C@@H]2CC[C@H]1N2C(=O)NC1CCN(Cc2ccccc2)CC1 do in these assays?
D2 PAM-1: inactive; D2 ag-1: inactive; D2 ag-2: inactive; D2 PAM-2: inactive; D2 antagonist: 59.5

How did COC(=O)C1=C(c2ccc(F)cc2OCc2ccccc2)C[C@@H]2CC[C@H]1N2C(=O)NC1CCN(Cc2ccccc2)CC1 do in these assays?
D2 PAM-1: inactive; D2 ag-1: inactive; D2 ag-2: inactive; D2 PAM-2: inactive; D2 antagonist: inactive

What do the screens show for `Cc1cc(C)c(NC2=NCCCS2)c(C)c1`?
D2 PAM-1: inactive; D2 ag-1: inactive; D2 ag-2: inactive; D2 PAM-2: 50.3; D2 antagonist: inactive

What do the screens show for `CNCCc1c[nH]c2ccccc12`?
D2 PAM-1: inactive; D2 ag-1: inactive; D2 ag-2: inactive; D2 PAM-2: inactive; D2 antagonist: inactive

What do the screens show for `COC(=O)C1=C(c2ccc(C(C)=O)cc2)C[C@@H]2CC[C@H]1N2C(=O)NC(C)C`?
D2 PAM-1: inactive; D2 ag-1: inactive; D2 ag-2: inactive; D2 PAM-2: inactive; D2 antagonist: 52.2

Results for COC(=O)C1=C(c2ccc(OCc3ccccc3)cc2)C[C@@H]2CC[C@H]1N2C(=O)NCc1ccc(F)cc1 ?
D2 PAM-1: inactive; D2 ag-1: inactive

How did CC(C)OCC(O)CN1CC2C[C@@H](C1)Cn1c2cccc1=O (stereo partly specified) do in these assays?
D2 PAM-1: inactive; D2 ag-1: inactive; D2 ag-2: inactive; D2 PAM-2: inactive; D2 antagonist: 41.7

How did Clc1cccc(N2CCNCC2)c1Cl do in these assays?
D2 PAM-1: inactive; D2 ag-1: inactive; D2 ag-2: inactive; D2 PAM-2: inactive; D2 antagonist: 35.0

How did COc1ccc(N2CCN(CCc3ccncc3)CC2)cc1 do in these assays?
D2 PAM-1: inactive; D2 ag-1: inactive; D2 ag-2: inactive; D2 antagonist: inactive

Results for Oc1ccc2c3c1OC1c4oc5ccccc5c4C[C@@]4(O)[C@@H](C2)N(CC2CC2)CC[C@]314 (stereo partly specified) ?
D2 PAM-1: inactive; D2 ag-1: inactive

What do the screens show for `COc1ccc(C(c2ccc(OC)cc2)C(Cl)(Cl)Cl)cc1`?
D2 PAM-1: inactive; D2 ag-1: inactive; D2 ag-2: inactive; D2 PAM-2: inactive; D2 antagonist: inactive

How did COc1ccccc1OCC#CCN1CCCC(C)C1 (stereo unspecified) do in these assays?
D2 PAM-1: inactive; D2 ag-1: inactive; D2 ag-2: inactive; D2 PAM-2: inactive; D2 antagonist: 57.5

How did Cc1cccc(-n2c(/C=C/c3cn(C)c4ccccc34)nc3ccccc3c2=O)c1 do in these assays?
D2 ag-2: inactive; D2 PAM-2: inactive

Results for COc1cc2occc2c2oc(=O)ccc12 ?
D2 PAM-1: inactive; D2 ag-1: inactive; D2 ag-2: inactive; D2 PAM-2: inactive; D2 antagonist: 32.6

What do the screens show for `CCCCCCNC(=O)N[C@H](Cc1ccc(O)cc1)C(=O)NCCC[C@H]1CN2C(=NC[C@H]2CCC)N1CC1CCC1`?
D2 ag-2: inactive; D2 PAM-2: inactive; D2 antagonist: 33.7

What do the screens show for `COc1ccc(-n2c(/C=C\c3ccccc3F)nc3ccccc3c2=O)c(OC)c1`?
D2 PAM-2: inactive

What do the screens show for `COC(=O)C1=C(c2ccc(C(C)=O)cc2)C[C@@H]2CC[C@H]1N2C`?
D2 PAM-1: inactive; D2 ag-1: inactive; D2 ag-2: inactive; D2 PAM-2: inactive; D2 antagonist: inactive

Results for COc1ccccc1OCC#CCN1CCCCCC1 ?
D2 PAM-1: inactive; D2 ag-1: inactive
